# TGFb inhibitor: blocks TGF-b signaling; HepG2 CAGA-GFP TGF-b/SMAD3 reporter, GFP fluorescence, 18 h; TGF-beta stimulated, 500 pg/mL final; Potency, µM (highest dose often 46.1 µM), without a hit: top-dose activity, negative = inhibition, usual class: inhibitors; hit rate 1.2% among 410,000; AID 588855; further: on the % scale 0 is the no-effect control and ±100 the full control effect; nearly all actives have a fitted effect of over 65% in size
#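 HEPG2 CAGA-GFP, 1000 cells/well; 2 h settle, 37 C; cpd via pin tool; TGF-b 500 pg/mL final; 18 h, 37 C; GFP imaging ex488/em500-530; %Activity normalised to -TGF-b and +DMSO controls; CRC fit, curve class.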
# S2 tox: reduces viability in counter-screen for ATXN expression inhibitors; S2 cells (HEK-293 line with an ATXN2-luciferase reporter) viability, CellTiter-Fluor protease fluorescence, 24 h; Potency, µM (top dose mostly 56.7 µM), usual class: cytotoxic; hit rate 0.49% among 400,000; AID 651635; further: nearly all actives have a fitted effect of over 40% in size
# ATXN2 expr inh: reduces ATXN2 reporter expression in HEK-293 cells. HEK-293 ATXN2-luciferase reporter, luminescence, 24 h. hit rate 0.72% among 360,000. Potency, µM (titrated, usually from 57 µM), inactives show at the highest dose activity change, negative = inhibition, most hits filed as inhibitors; further: on the % scale 0 is the no-effect control and ±100 the full control effect; nearly all actives have a fitted effect of over 55% in size
#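 ATXN2-luciferase reporter cells (luciferase flanked by upstream and downstream ATXN2 gene portions) were treated 24 h at 37 °C with compounds at up to 57 uM. SteadyGlo luminescence gave expression; GF-AFC fluorescence gave viability.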
# HepG2 viability: HepG2 cytotoxicity, counter-screen for TGF-b inhibitors; hit rate 0.76% among 410,000; HepG2 CAGA-GFP viability, ATP luminescence, 18 h; AID 588856; Potency, µM (series often up to 46.1 µM), inactives show at the highest dose activity change, negative = cytotoxicity, usual class: cytotoxic
#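 CellTiter-Glo luminescence gave cytotoxicity after 18 hours at 37 degrees C. The cells were HepG2 CAGA-GFP in 1% FBS DMEM, stimulated with 500 pg/mL TGF-beta after compound addition. %Activity was normalised to no-cell wells (complete cell-killing) and DMSO (no toxicity), and curves were fitted and classified.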
# Apoferritin bind: binds horse apoferritin like a general anesthetic. P02791. apoferritin/1-aminoanthracene competitive binding, fluorescence. Potency, µM (top dose mostly 77.5 µM), for the others: at the highest dose activity change, negative = displacement, most hits filed as inhibitors. hit rate 0.074% among 350,000. AID 485281; further: on the % scale 0 is the no-effect control and ±100 the full control effect; nearly all actives have a fitted effect of over 20% in size
# Target sequence (P02791 2-175 limits assumed): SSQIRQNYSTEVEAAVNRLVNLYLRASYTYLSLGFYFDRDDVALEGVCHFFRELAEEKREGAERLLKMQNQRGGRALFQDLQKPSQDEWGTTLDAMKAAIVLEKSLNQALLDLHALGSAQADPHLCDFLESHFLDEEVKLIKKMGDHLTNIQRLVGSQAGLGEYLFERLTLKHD
#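 Concentration-response curves derived by four-parameter Hill fitting of normalized fluorescence, where compounds displaced 1-AMA from 10 uM horse apoferritin following a brief 10 min room-temperature incubation; propofol titration acted as positive control.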
# Starred values were filed as active, the others as inactive; i = inactive; ? = inconclusive; nt = no result given; [ ] = another dose, or the depositor's remark. Compounds with a hit are over-represented: about 2.4% of the library has one in this group of screens. The call rests on the fitted dose curve; in most records, active means well fitted curve in the direction sought with a large enough effect; inconclusive means small, poorly fitted or top-dose-only effect, or another doubt; inactive means no such curve, though single readings can be large; an effect the other way counts as inactive or inconclusive. Potency means the concentration at half of the fitted maximal effect.
SMILES,TGFb inhibitor,S2 tox,ATXN2 expr inh,HepG2 viability,Apoferritin bind
CC(NC(=O)CN1C(=O)COc2ccc(Cl)cc21)c1ccccc1 (stereo not given),-6%,i,-3%,-27%,-5%
CC(=O)c1ccc(N2CCN(C(=O)Nc3ccc(F)cc3F)CC2)cc1,-20%,i,-3%[11.3 µM],-11%,-6%
O=C(Nc1ccc(F)c(Cl)c1)C1Cc2c(-c3ccco3)ccnc2O1 (stereo not given),13µM*,i,?,-7%,nt
COc1cc2c(cc1NC(=O)Nc1ccccc1)oc1ccccc12,?,i,4%,7.1µM*,3%
Cc1ccc(S(=O)(=O)NCc2ccccc2)cc1C(=O)NCC(C)(C)N1CCOCC1,-9%,i,-7%,-15%,nt
CCN(CC)c1cc(C)c2cc(NC(=O)c3ccc(F)cc3Cl)ccc2n1,0%,?,?,-27%,140%
O=C1Nc2ccccc2/C1=C/C(=O)c1cccs1,?,?,?,14µM*,?
Cc1ccc(S(=O)(=O)/N=C2\C(=O)c3ccccc3C([O-])=C2n2cc[n+](CCC(C)C)c2)cc1,4µM*,i,?,7.1µM*,-18%
CCC1(C2CCN(C(=O)c3ccc(C)c(C)c3)CC2)NC(=O)N(CCc2scnc2C)C1=O (stereo not given),nt,i,nt,nt,nt
COc1cccc(/C=C/c2cnc3ccccc3n2)c1OC,10%,nt,nt,-26%,nt
CCOc1cc(CNCCCN2CCOCC2)cc(Cl)c1OCC(=O)NC(C)(C)C,6%,?,-16%,-7%,-7%
CCS(=O)(=O)c1ccc2oc(SCC(=O)NC34CC5CC(CC(C5)C3)C4)nc2c1,-25%,i,1%,-13%,?
CCN[C@@H]1C[C@H](N)[C@@H](OC2OC(CN)=CCC2N)[C@H](O)[C@H]1O[C@H]1OC[C@](C)(O)[C@H](NC)[C@H]1O (stereo not given in full),nt,i[0.575 µM],-2%[0.709 µM],nt,nt
O=C(O)CN1C(=O)C2C3CC(C2C1=O)C1C(c2ccc(F)cc2)c2sc(=O)[nH]c2SC31 (stereo not given),2%,i,1%,-47%,-8%
COc1ccc(/C=C/C(=O)c2cc(F)ccc2OC(=O)c2ccccc2OC)cc1OC,11µM*,?,?,-74%,?
NNC(=O)CNC(=O)c1cccc(Br)c1,-6%,i,3%,-2%,28µM*
N#C/C(=C/c1ccc(Sc2nc3ccccc3[nH]2)o1)c1cccc(Br)c1,23%,?,?,0%,66%
Cc1cccc(C=NNc2cc(N3CCOCC3)nc(OCCc3ccccn3)n2)c1,nt,nt,0.97µM*,nt,nt
COc1ccccc1-c1ccnc(-n2ncc(C(=O)N(C)C(C)c3nc(C)cs3)c2C2CC2)n1 (stereo not given),nt,i,nt,nt,nt
O=C1c2ccccc2C(=O)N1CCC#C/C=C1\c2ccccc2C(=O)N1c1ccccc1,?,28µM*,-15%,1%,nt
Cc1ccc(/C=N/Nc2cc(C)nc(NCc3ccccc3)n2)cc1,?,i,-30%,13µM*,-11%
COc1cc(CCNC2=CC(=O)c3ncccc3C2=O)ccc1O,?,nt,24µM*,2.5µM*,nt
CC1CCCC(n2c(=S)[nH]c3ccccc3c2=O)C1C (stereo not given),14µM*,?,-27%,-70%,?
CCc1nc2c(OCc3ccc(Cl)cc3Cl)cccn2c1N(C)C(C)=O,?,nt,18µM*,-46%,nt
CCOc1ccc(/C=C/c2[nH]c(=O)[nH]c(=O)c2[N+](=O)[O-])cc1,-7%,i,12%,6%,-4%
SMILES,TGFb inhibitor,S2 tox,ATXN2 expr inh,HepG2 viability,Apoferritin bind
COc1cc2c(NC3CCN(C)CC3)nc(N3CCCN(C)CC3)nc2cc1OCCCCCCN(C)C,?,nt,nt,0%,nt
COc1ccc(/C=C/C(=O)c2ccccc2)cc1COc1ccc(F)cc1,1%,?,?,-18%,-18%
O=[N+]([O-])c1ccc(O)c(/C=N\N=C2c3ccccc3-c3ccccc32)c1,2.8µM*,?,22µM*,-38%,-9%
COc1ccc(N2CCN(C(=O)CS(=O)Cc3nc(-c4ccc(OC)c(OC)c4)oc3C)CC2)cc1 (stereo not given),0%,i,-12%,-4%,-7%
NC(=O)C1CCCN(Cc2ccc3c(c2)CN(Cc2cn[nH]c2-c2ccc(F)cc2)CCO3)C1 (stereo not given),nt,i,nt,nt,nt
Cc1cc(C(=O)OCC(=O)NC(=O)C2CCCCC2)ccc1[N+](=O)[O-],-2%,nt,nt,4%,nt
Fc1ccc(C2CCNCC2COc2ccc3c(c2)OCO3)cc1 (stereo not given),?,?,?,11µM*,-8%
COc1nc(OC)nc(Oc2ccc(Cl)cc2[N+](=O)[O-])n1,10%,i,4%,-4%,9%
CC(C)N(CCC(=O)c1ccc2ccccc2c1)Cc1ccccc1,11µM*,?,0%,-64%,nt
OC(c1cc(F)cc(Cl)c1)c1ncc(-c2cccc(C(F)(F)F)c2)[nH]1 (stereo not given),11µM*,i,?,-67%,nt
CC1=CC(C)(C)Nc2ccc(OC(=O)CCN3C(=O)c4ccccc4C3=O)cc21,?,nt,25µM*,-72%,?
O=C1N[C@@H](Cc2c[nH]c3ccccc23)COC(=O)[C@H](Cc2ccc(F)cc2)C/C=C\C[C@H]1CC(=O)N(CCO)Cc1ccccc1,?,?,?,-8%,nt
COc1cccc2sc(Nc3nnc(-c4cccs4)o3)nc12,-15%,i,21%,-18%,44%
Cc1cc(=O)oc2cc(O)cc(OCc3ccccc3)c12,?,i,6%,-63%,nt
CCN(CC)c1cc2c(c3c1ccn3C)C1CCC2C1 (stereo not given),-22%,i,-25%,-30%,nt
Cc1ccc(SCC(Cc2ccccc2)N2CCN(C)CCC2=O)cc1 (stereo not given),-11%,nt,nt,-26%,-8%
O=C(CNC(=O)c1ccccc1)N/N=C/c1cc(Br)ccc1O,-3%,i,28µM*,-42%,-7%
CC1CCCC=CC2CC(OC(=O)CN(C)C)CC2C(O)C=CC(=O)O1 (stereo not given),?,?,?,-34%,nt
CCCN1C(=O)c2[nH]nc(-c3ccc(OC)cc3)c2C1c1ccccn1 (stereo not given),3%,nt,nt,-8%,-12%
O=C(NCCC1=CCCCC1)C1CC(=O)N(C2CCCCC2)C1 (stereo not given),2.8µM*,i,5%,5%,-9%
Cc1oc(-c2ccccc2Cl)nc1CS(=O)CC(=O)N1CCN(c2cccc(C(F)(F)F)c2)CC1 (stereo not given),11µM*,nt,nt,-105%,-4%
CC(C)c1ccc(NC(=O)Cn2cccc2C2=NC(c3ccccc3)CO2)cc1 (stereo not given),1%,i,2%,-22%,-10%
CCOC(=O)c1ccc(N2C(=O)c3[nH]nc(-c4ccc(C)cc4)c3C2c2cccc(F)c2)cc1 (stereo not given),?,?,?,11µM*,-3%
Cc1ccccc1NCc1ccccc1O,-21%,i,-2%,-25%,18µM*

# Screens from PubChem BioAssay.
